Records with an inconclusive call do not appear. A call without a number means that no potency is given here. Calls of active or inactive are those of the source. Calls come from the whole dose curve; as a rule, active = well fitted inhibition curve with a large enough effect in the repeat runs; inconclusive = weak or mixed curves; inactive = flat fitted curve, though single readings scatter.

Luciferin 4-monooxygenase (Photinus pyralis), sequence (P08659 whole entry, looked up): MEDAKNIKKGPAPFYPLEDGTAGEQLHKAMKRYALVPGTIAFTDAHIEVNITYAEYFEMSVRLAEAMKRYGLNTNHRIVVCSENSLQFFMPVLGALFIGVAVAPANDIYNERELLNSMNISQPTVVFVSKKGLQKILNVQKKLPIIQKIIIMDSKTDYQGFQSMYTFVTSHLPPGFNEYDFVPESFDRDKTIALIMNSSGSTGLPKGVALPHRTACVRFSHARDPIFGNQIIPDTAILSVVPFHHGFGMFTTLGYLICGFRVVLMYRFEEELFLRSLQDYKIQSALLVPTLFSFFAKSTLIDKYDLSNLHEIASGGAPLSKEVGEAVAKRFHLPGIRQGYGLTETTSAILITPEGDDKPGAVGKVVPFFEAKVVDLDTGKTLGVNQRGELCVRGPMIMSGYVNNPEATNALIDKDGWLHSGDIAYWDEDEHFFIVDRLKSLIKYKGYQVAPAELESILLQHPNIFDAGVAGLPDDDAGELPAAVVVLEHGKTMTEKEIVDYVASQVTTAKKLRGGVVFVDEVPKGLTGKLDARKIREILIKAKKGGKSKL

The experiment has as its target Luciferin 4-monooxygenase (Photinus pyralis) (UniProt P08659). As to the kind of experiment: qHTS assay to identify small molecule inhibitors of firefly luciferase (AID 1224835). Note: nearly all actives have a fitted effect of over 25% in size. The note with it: purified P. pyralis luciferase, luminescence inhibition; series mostly up to 115 µM. An excerpt:
U.S. Tox21 Program National Center for Advancing Translational Sciences [NCATS] NIH Chemical Genomics Center [NCGC] U.S. Environmental Protection Agency [EPA] National Institutes of Environmental Health Sciences [NIEHS] National Toxicology Program [NTP] U.S. Food and Drug Administration [FDA] Tox21 Assay Overview: Firefly (Photinus pyralis) luciferase is one of the most commonly used transcriptional reporters. Firefly luciferase reporter-gene assays are generally considered one of the most sensitive assay types (Wood, 1995; Wood, 1998). However, it was initially observed, in 1991, by Thompson et al., that compounds that resemble the substrates of firefly luciferase (FLuc) can act as competitive inhibitors of the enzyme, and that these compounds, upon interaction with luciferase in the cell, can actually stabilize the protein and increase its half-life. Previous profiling work by other groups to determine the prevalence of compounds that affect FLuc enzymatic activity (PubChem AID 411) identified that ~3% of the MLSMR library (then at ~72K) inhibited FLuc. […] Thus the Tox21 10K library is profiled for activity against FLuc using a biochemical assay of purified FLuc and KM concentrations of FLuc substrates (D-luciferin and ATP).
These assay plates were then treated with 23nL of compound or DMSO using a Kalypsys pin tool, which allows for delivery of a 6-point interplate titration of each compound to the assay plate (quantitative HTS.) 1 uL of firefly luciferase mix (containing 50 mM Tris acetate, pH 7.6, 0.04 uM P. pyralis luciferase, 0.01% Tween, 0.05% BSA and dH2O) was then delivered by FRD to each well. Luciferase activity was then measured using a ViewLux CCD imager.
(In general: qHTS replaces the single test concentration by a dilution series.)
Consider `C=CC(=O)OCCCCCC`, for which the Potency result is “inactive”.

On to `CCCCCCC(=O)OCC`, for which the Potency result was “inactive”.

Take `C(=C(c1ccccc1)c1ccccc1)c1ccccc1`: the Potency result is “inactive”.

As to `O=C(O)CCNC(=O)c1ccc(N=Nc2ccc(O)c(C(=O)O)c2)cc1`, the Potency was 30.9 µM (active).

Regarding `C/C=C1\C(=O)C[C@H]2[C@@H]3CCC4=CC(=O)CC[C@]4(C)[C@H]3CC[C@]12C`, the Potency result is “inactive”.

Consider `Oc1ccc2c(c1)OC[C@@H](N1CCC(O)(c3ccc(F)cc3)CC1)[C@H]2O`, for which the Potency is 1.55 µM (active).

In the case of `Cc1ncc(CSSCc2cnc(C)c(O)c2CO)c(CO)c1O`, the Potency result was “inactive”.

For the molecule `O=C(O)c1ccccc1-c1ccc(C(F)(F)F)cc1`, the Potency entry is “inactive”.

Take `C=C(C)C(=O)OCCCCCCCCCCCCCCCCCC`: the activity change, negative = inhibition was -0.803% [at 23.6 µM] (inactive).

In the case of `CCN1CCCC1CNC(=O)c1cc(S(N)(=O)=O)ccc1OC` (stereo not given), the Potency result is “inactive”.

On to `Cc1nc(-c2ccc(OCC(C)C)c(C#N)c2)sc1C(=O)O`, for which the Potency was 0.309 µM (active).

`CCCCCCCCCCCl`: the Potency entry was “inactive”.

For the molecule `OC/C=C/c1ccccc1`, the Potency result was “inactive”.

`O=Cc1ccccc1[N+](=O)[O-]`: the Potency entry was “inactive”.

As to `CCCC(C)C(=O)O` (stereo not given), the Potency entry is “inactive”.

As for `CCCC(=O)O[C@]1(C(=O)CCl)[C@@H](C)C[C@H]2[C@@H]3CCC4=CC(=O)C=C[C@]4(C)[C@@]3(F)C(=O)C[C@@]21C`, the Potency result was “inactive”.

On to `COC(=O)CCCCCCCCC(=O)OC`, for which the Potency result was “inactive”.

As to `CC(C)(C)CC(C)(C)N`, the Potency result was “inactive”.

Regarding `O=C(O)C1CCC1`, the Potency result was “inactive”.

Regarding `COCc1ccc(COC)cc1`, the Potency result was “inactive”.

As to `CC1(C)OC(=O)Nc2ccc(Br)cc21`, the Potency result was “inactive”.

As to `CCCCNc1ccccc1`, the Potency result was “inactive”.

Regarding `OCCCCCCO`, the Potency result is “inactive”.

Regarding `Nc1nc(F)nc2c1ncn2[C@@H]1O[C@H](CO)[C@@H](O)[C@@H]1O`, the Potency entry is “inactive”.

Turning to `CCCCCCCCCCC1CO1` (stereo not given), the Potency entry was “inactive”.

Turning to `C1=C\CC/C=C\CC/C=C\CC/1`, the Potency entry was “inactive”.

For the molecule `O=C(O)c1cccc(C(=O)O)n1`, the Potency entry was “inactive”.

Take `CCCCC=O`: the Potency entry is “inactive”.

Turning to `NCCN1CCNC1=O`, the Potency result is “inactive”.

`CN(C)N=Nc1ccccc1`: the Potency entry was “inactive”.

`O=[N+]([O-])c1ccc(Oc2ccc([N+](=O)[O-])cc2)cc1`: the Potency entry is “inactive”.

As to `CC(C)(O)C(=O)c1ccc(OCCO)cc1`, the Potency entry was “inactive”.

`N[C@@H](CS)C(=O)O`: the Potency entry is “inactive”.

In the case of `CC(C)N1C(=O)c2ccccc2C1=O`, the Potency entry is “inactive”.

Turning to `NCCNC(=O)c1ccc(Cl)cn1`, the Potency result was “inactive”.

Turning to `COc1cc(O)cc(O)c1`, the Potency entry is “inactive”.

In the case of `C#CC(O)CCCCC` (stereo not given), the Potency entry is “inactive”.

In the case of `c1ccc(SCCSc2ccccc2)cc1`, the Potency is 7.9 µM (active).

For the molecule `CCCCCN(CCCCC)C(=O)C(CCC(=O)O)NC(=O)c1ccc(Cl)c(Cl)c1` (stereo not given), the Potency entry was “inactive”.

On to `CC(C)CCCCCCN`, for which the Potency entry is “inactive”.
